Screens as filed in PubChem.
A selection: hits, their analogues and other compounds. The true share with any hit is near 4%.
Rv3671c protease: inhibits the M. tuberculosis serine protease Rv3671c; P9WHR9; 320,000 compounds, 0.048% hits; inhibition, % at 5.96 µM; in the data active = inhibition above about 38%;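 also: extracellular domain of Rv3671c used as enzyme; 0% = enzyme with DMSO and 100% = no enzyme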
RecA intein inh: Mtb RecA intein splicing inhibition. P9WHJ3. cell-free RecA intein splicing, fluorescence. inhibition, % (test concentration not listed). 290,000 compounds, 0.75% hits; in the data active = inhibition above about 30%;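 also: 0% = vehicle wells and 100% = reference inhibitor control wells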
Mtb bLac sens: beta-lactam sensitization of Mtb H37Rv | M. tuberculosis H37Rv growth with meropenem, percent inhibition | inhibition, % at 25 µM | 330,000 compounds, 0.27% hits; call rule not given here;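 also: growth measured after seven days incubation then overnight dye step; 0% = bacteria only wells and 100% = bacteria with antibiotic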
Mtb UGM inh: blocks M. tuberculosis UGM enzyme. P9WIQ1. purified UGM, fluorescence polarization probe displacement. inhibition, % at 10 µM. 320,000 compounds, 0.06% hits. AID 504406; in the data active = inhibition above about 10%, passing the limit was not always enough
Target sequence (P9WIQ1 whole entry, looked up): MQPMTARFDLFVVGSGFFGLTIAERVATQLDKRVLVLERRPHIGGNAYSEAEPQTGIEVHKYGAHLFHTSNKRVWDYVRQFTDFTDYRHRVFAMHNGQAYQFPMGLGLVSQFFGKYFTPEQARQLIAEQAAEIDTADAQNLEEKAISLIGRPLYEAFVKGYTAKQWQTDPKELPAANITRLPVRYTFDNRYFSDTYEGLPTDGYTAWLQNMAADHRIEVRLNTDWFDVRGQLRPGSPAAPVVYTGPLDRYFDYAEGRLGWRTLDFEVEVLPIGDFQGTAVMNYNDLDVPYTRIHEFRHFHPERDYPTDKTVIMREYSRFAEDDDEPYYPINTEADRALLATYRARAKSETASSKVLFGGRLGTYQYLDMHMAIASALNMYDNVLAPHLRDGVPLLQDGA
Mtb FBA inh: inhibits M. tuberculosis FBA enzyme. purified M. tuberculosis FBA, fluorescence read-out. inhibition, % at 1 µM. 360,000 compounds, 2.3% hits. P9WQA3;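 also: 0% = vehicle and 100% = reference inhibitor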
GDH-TPI counter-1: inhibits GDH-TPI coupling enzymes, artifact for Mtb FBA screen; inhibition, % at 4.8 µM; GDH-TPI coupled enzyme counterscreen, NADH absorbance; 360,000 compounds, 1.2% hits; AID 588335; in the data active = inhibition above about 30%;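 also: 0% = DMSO wells and 100% = wells lacking the enzyme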
Mtb FBA confirm: confirmation of M. tuberculosis fructose-bisphosphate aldolase inhibitors; shares compounds with Mtb FBA inh; purified M. tuberculosis FBA, fluorescence read-out; inhibition, % at 1 µM; 5,600 compounds, 78% hits;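 also: 0% = vehicle wells and 100% = reference inhibitor wells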
GDH-TPI counter-2: inhibits GDH-TPI coupling enzymes, flagging Mtb FBA hits | shares compounds with Mtb FBA inh | GDH-TPI coupled enzyme counterscreen, fluorescence | inhibition, % at 1 µM | 5,600 compounds, 81% hits | AID 652141; in the data active = inhibition above about 10%
Numbers without * were called inactive; · = no result given; + = active, no number. Rule as the data show it, unless noted: active = inhibition above about 27%; inactive = the rest.

SMILES	Rv3671c protease	RecA intein inh	Mtb bLac sens	Mtb UGM inh	Mtb FBA inh	GDH-TPI counter-1	Mtb FBA confirm	GDH-TPI counter-2
Cc1c(Cc2ccccc2)c(=O)oc2c(C)c(OCC(=O)N3CCC(C(=O)O)CC3)ccc12	1	1	-8	0	107*	21	60*	32*
CCOC(=O)c1[nH]c2cc3c(cc2c1NC(=O)CN1CCC2(CC1)OCCO2)OCO3	2	-3	-2	-3	106*	28	6	8
COc1ccc(C(C)(C)C)cc1NC(=O)COC(=O)c1ccc([N+](=O)[O-])o1	-6	11	96	1	0	8	·	·
Cc1cc(C)nc(/N=C(\NC(=O)C(C)(C)C)Nc2ccccc2)n1	0	1	-8	3	-1	-11	·	·
COCC(C)NS(=O)(=O)c1ccc(NC(=O)c2ccccn2)cc1 (centres undefined)	-9	3	-1	4	2	10	·	·
CCOC(=O)c1nn(-c2ccc(OCC)cc2)c2nc(CC(C)C)c(C#N)c(=O)n12	5	-3	-7	-1	104*	-1	-7	-6
Cc1nc(NC(=O)c2ccc([N+](=O)[O-])cc2Cl)sc1C(=O)N(C)C	-11	1	8	2	91*	13	+	162*
CCc1ccc2[nH]cc(S(=O)(=O)c3ccc(C)c(C)c3)c(=O)c2c1	-23	-1	-1	-1	0	-11	·	·
c1ccc(N2CC3COc4ccccc4C3=N2)cc1 (centres undefined)	·	·	·	·	58*	17	73*	71*
CCN(CC)C(=O)[C@H]1C[C@H](CC(=O)NCCCn2ccnc2)C(=O)N2CCc3c([nH]c4cc(CCC(=O)N(C)C)ccc34)[C@]12C	·	·	·	·	4	14	·	·
CCOc1cc(C2C3=C(CC(C)(C)CC3=O)N(CCOC)C3=C2C(=O)CC(C)(C)C3)ccc1O	1	-5	3	0	1	4	·	·
Cc1c(OC(C)C(=O)NCCN2CCOCC2)ccc2c3c(c(=O)oc12)CCCC3 (centres undefined)	-6	-1	0	2	34*	2	50*	38*
CCOc1ccc(C(=O)CCC(=O)N(CC)CC(=O)Nc2c(F)cccc2F)cc1	-8	2	-16	1	-3	-17	·	·
COc1cccc(-c2ccc(C#N)c(OC(=O)c3ccc(Cl)cc3)n2)c1	-2	-3	3	0	95*	21	135*	106*
COc1ccc(/C=C/C(=O)c2ccc[nH]2)c(OC)c1OC	1	3	2	-4	0	26	·	·
CC(Oc1ccccc1)C(=O)N1CCN(c2ccc(N3CCOCC3)nn2)CC1 (centres undefined)	0	-8	-3	-1	30*	-7	1	0
CCCCc1cc(=O)oc2c(C)c(OCC(=O)NCC3CCC(C(=O)O)CC3)ccc12 (centres undefined)	4	·	-5	-1	21	15	·	·
Cc1ccc2cc(C#N)c(NCCCNC(=O)C3CCCO3)nc2c1 (centres undefined)	0	·	2	0	51*	-2	92*	86*
Cn1c2ccccc2c2ncn(Cc3ccco3)c(=O)c21	5	1	-1	-1	18	6	·	·
COCCCNC(=O)CCC(=O)Nc1ccc2nc(N3CCOCC3)cc(C)c2c1	-5	-3	5	-2	88*	8	3	-1
CCOCCCNC(=O)CSc1nc2nc(C)c(Cc3ccccc3)c(C)n2n1	8	-1	-4	-2	6	-6	·	·
CN1CCN(C(=O)c2cc3ccccc3cc2O)CC1	-9	·	9	-1	0	-2	·	·
CCc1nc2c(OCc3ccc(C(F)(F)F)cc3)cccn2c1N(C)C(=O)c1ccc(C)cc1	·	·	·	·	-1	2	·	·
CC(=O)N1CCC2(CC1)CC(=O)c1cc(OCC(=O)N3CCCC3)ccc1O2	6	-9	-3	4	60*	9	48*	45*
COc1ccc2nc(N/C(N)=N/S(C)(=O)=O)nc(C)c2c1	-1	-2	6	0	53*	-1	+	+
SMILES	Rv3671c protease	RecA intein inh	Mtb bLac sens	Mtb UGM inh	Mtb FBA inh	GDH-TPI counter-1	Mtb FBA confirm	GDH-TPI counter-2
Cc1csc2ncc(C(=O)NC(C)c3ccccc3)c(=O)n12 (centres undefined)	-3	1	-8	3	63*	22	199*	159*
O=C(NC1CCCCC1)c1ccc2ccccc2c1O	·	·	·	·	28*	27	5	-3
COc1ccc2oc(C(=O)OCC(=O)Nc3ccc(C(=O)N(C)C)cc3)c(C)c2c1	9	-2	-21	0	28*	9	44*	44*
N#CCN1C(=O)NC2(CCCc3sccc32)C1=O (centres undefined)	2	-1	2	0	-2	2	·	·
COc1ccc(-c2cc(-c3nc4ccccn4c3NCc3ccccc3)ccc2OC)cc1	0	·	81	3	36*	-3	167*	136*
CC1(C(=O)NS(=O)(=O)c2ccc(Cl)s2)CCN1C(=O)C1CCCCC1 (centres undefined)	·	·	·	·	-3	-12	·	·
Cc1cc(C)c(N)c(C(=O)O)c1	-3	-1	7	-2	48*	-9	+	+
OCCNc1nc(-c2ccccc2)c2cc(Cl)ccc2n1	1	-238	15	1	39*	7	123*	104*
CC(=O)NC1C(=O)N=C(SC(C)C(=O)Nc2cccc(Cl)c2)NC1=O (centres undefined)	-2	-4	-2	2	-1	2	·	·
Cc1ccc(NC(=O)COC(=O)c2ccc(Cl)nc2)cc1S(=O)(=O)N1CCCCC1	-6	·	-1	4	3	14	·	·
O=C(c1c(F)cccc1Cl)N(Cc1ccco1)C1CCS(=O)(=O)C1 (centres undefined)	·	·	·	·	-2	4	·	·
CCOC(=O)c1nn(-c2ccc(Cl)cc2)c2nc(CC)c(C#N)c(=O)n12	-6	-1	8	2	37*	21	1	1
CCOC(=O)c1c(NC(=O)COC(=O)c2ccc(Cl)nc2)sc(C)c1C	·	·	·	·	-1	-1	·	·
CCOC(=O)CCCCCN1C(=O)c2cccc3cccc(c23)C1=O	-9	3	77	-2	28*	19	113*	67*
O=C(CCCN1C(=O)c2cccc3cccc(c23)C1=O)NCc1cccnc1	4	1	-11	1	35*	2	+	+
O=C(NC1CCCC1)c1ccc2c(c1)N(Cc1ccc(F)cc1)CCS2	-9	0	4	1	72*	5	1	2
Cc1c(OC(C)C(=O)NC2CC(C)(C)NC(C)(C)C2)ccc2c3c(c(=O)oc12)CCC3 (centres undefined)	-1	2	-2	0	20	8	·	·
CCOCCCn1cnc2c3cc(F)ccc3n(C)c2c1=O	4	-1	2	-1	31*	9	163*	133*
CCOc1ccccc1CNC(=O)c1ccc2c(c1)N(CC)CCS2	4	-8	-5	4	74*	14	26	21*
